High-throughput results: PubChem BioAssay, National Center for Advancing Translational Sciences (NCATS)
Shown is part of a subset that was picked to be rich in hits.
CHX counter – counter-screen hit for Shiga toxin inhibitors, cycloheximide. cell reporter, cycloheximide protein synthesis inhibition counterscreen. max response, %. 300,000 compounds, 12% hits. AID 2314; in the data active = max response mostly above about 13%, no sharp cut-off; inactive = mostly below about 14%; also: read at 38.3 µM for the half of the compounds with a filed dose; 0% is about no effect
FBPA Giardia inh – blocks Giardia fructose-bisphosphate aldolase activity. A8B2U2. purified Giardia FBPA. Potency, µM (series often up to 59.6 µM), without a hit: top-dose activity, negative = inhibition, actives largely listed as inhibitors. 290,000 compounds, 0.71% hits. AID 2451; also: potency is read from the fitted curve at half-maximal effect; % is scaled to controls: 0 for no effect and ±100 for the full control effect; nearly all actives have a fitted effect of over 55% in size
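Giardia FBPA (40 nM reagent) was preincubated 10 min at RT with compound (up to 57.5 uM final), then substrate plus GAPDH/TPI/NAD/arsenate coupling system with diaphorase/resazurin was added; resorufin fluorescence (525/598 nm) was read after 20 min.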
Tb PYK inh – T. brucei pyruvate kinase inhibition; Q57TT1; TbPYK enzyme, Kinase-Glo Plus ATP luminescence, 45 min; Potency, µM (highest dose often 76.8 µM), for inactives: top-dose activity, negative = inhibition, actives largely listed as inhibitors; 410,000 compounds, 0.12% hits; AID 624173; also: potency is read from the fitted curve at half-maximal effect; % is scaled to controls: 0 for no effect and ±100 for the full control effect; nearly all actives have a fitted effect of over 50% in size
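T. brucei PYK with substrate was exposed to pin-transferred compounds across a concentration series, then started with 130 uM ADP (final). After 45 min at room temperature, Kinase-Glo Plus luminescence was read, normalized and curve-fitted.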
LmPK inhibitor – LmPK (Leishmania mexicana) enzyme inhibition | Q27686 | purified LmPK, Kinase-Glo ATP luminescence, 1 h | Potency, µM (top dose mostly 57.5 µM), for inactives: at the top dose activity change, negative = inhibition, usual class: inhibitors | 290,000 compounds, 0.37% hits; also: potency is read from the fitted curve at half-maximal effect; % is scaled to controls: 0 for no effect and ±100 for the full control effect
Target sequence (Q27686 whole entry, looked up): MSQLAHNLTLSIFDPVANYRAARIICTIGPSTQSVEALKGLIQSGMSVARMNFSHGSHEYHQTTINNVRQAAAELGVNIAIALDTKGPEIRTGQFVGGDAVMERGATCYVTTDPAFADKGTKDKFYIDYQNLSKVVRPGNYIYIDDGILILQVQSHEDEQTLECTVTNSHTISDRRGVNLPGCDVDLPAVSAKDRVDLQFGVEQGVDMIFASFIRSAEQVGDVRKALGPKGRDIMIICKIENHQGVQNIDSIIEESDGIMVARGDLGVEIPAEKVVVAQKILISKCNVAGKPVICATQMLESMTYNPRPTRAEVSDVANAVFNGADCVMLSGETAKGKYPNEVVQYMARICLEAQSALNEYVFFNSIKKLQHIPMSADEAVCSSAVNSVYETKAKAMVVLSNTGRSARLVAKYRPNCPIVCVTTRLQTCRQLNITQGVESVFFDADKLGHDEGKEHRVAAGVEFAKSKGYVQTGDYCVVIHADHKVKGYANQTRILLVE
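Screened at intermediate enzyme activity to detect both inhibitors and activators: LmPK at 0.1 nM, with a 0.5 nM enzyme column as activation reference. PEP 0.5 mM, ADP 0.1 mM; ATP detected by luminescence after 1 h.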
Shiga toxin inh – inhibitors of Shiga toxin in Vero cells; Vero cells, Shiga toxin protein synthesis inhibition reporter; inhibition, % at 38.7 µM; 290,000 compounds, 9.2% hits; in the data active = inhibition mostly above about 28%, no sharp cut-off; inactive = mostly below about 43%; also: 0% is about no effect
Sm TGR inh – S. mansoni TGR enzyme inhibition. Q962Y6. purified TGR, DTNB reduction, TNB absorbance 405 nm. Potency, µM (top dose mostly 114 µM), inactives show at the highest dose activity change, negative = inhibition, usual class: inhibitors. 360,000 compounds, 3% hits; also: potency is read from the fitted curve at half-maximal effect; % is scaled to controls: 0 for no effect and ±100 for the full control effect; nearly all actives have a fitted effect of over 60% in size
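Kinetic colorimetric format: TGR-catalysed, NADPH-driven DTNB reduction monitored via TNB absorbance. Enzyme dispensed at 20 nM; compound exposure 15 min at room temperature before reaction start.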
* = called active by the depositor; ? = inconclusive; · = not tested or not shown; [ ] = another dose, or the depositor's remark. Unless noted, calls follow the shape of the dose curve; as a rule, active = well fitted curve in the direction sought with a large enough effect; inconclusive = small, poorly fitted or top-dose-only effect, or another doubt; inactive = no such curve, though single readings can be large; an effect the other way counts as inactive or inconclusive.

SMILES	CHX counter	FBPA Giardia inh	Tb PYK inh	LmPK inhibitor	Shiga toxin inh	Sm TGR inh
CNCc1ccc(OCc2ccccc2)c(OC)c1	28*	-4%	-1%	-3%	27	-3%
O=[N+]([O-])c1ccc2nc(CCCc3nc4ccc([N+](=O)[O-])cc4[nH]3)[nH]c2c1	15	0%	-14%	-1%	53*	·
N#Cc1ccc(COC(=O)c2cnc3ccccc3n2)cc1	-4	6%	-3%	6%	21	-1%
CC(=O)c1ccc(N2CCN(S(=O)(=O)c3c(C)[nH]c(C)c3C(=O)N3CCCCC3)CC2)cc1	19*	-11%	3%	6%	17	-15%
O=C(Nc1ccc(Cl)cc1)c1ccc2c(c1)OCO2	30*	-6%	-8%	-8%	49*	0%
CN(C)c1ccc(N=NS(=O)(=O)O)cc1	·	·	-6%[157 µM]	·	·	·
CN(C)C(=O)c1ccc(S(=O)(=O)NCc2ccccc2Cl)s1	·	·	-14%	·	·	4%
Cc1ccc(CN2CCSc3ccc(C(=O)Nc4ccc(C)cc4)cc32)cc1	·	·	0%	·	·	-8%
Cc1csc(NC(=O)CCS(=O)(=O)c2ccc(Br)cc2)n1	2	7%	-24%	1%	-6	3.5µM*
N#C/C(=C\c1ccc(N2CCOCC2)o1)C(=O)NCC1CCCO1 (configuration not stated)	-5	-3%	0%	6%	24	3%
FC(F)(F)c1ccc(NCc2ccccn2)nc1	56*	0%	3%	-3%	97*	-24%
O=C(NCc1ccccn1)c1ccco1	4	-2%	5%	-3%	8	50µM*
COc1ccc(-c2cn(-c3ccc(C)c(C)c3)c(=S)[nH]2)cc1OC	11	19%	-31%	6%	67	?
CCN(CC)c1ccc2c(Cl)c(Br)c(=O)oc2c1	8	2%	-1%	1%	-1	?
CN(C)c1ccc(/C=N/n2c(-c3ccccc3Br)n[nH]c2=S)cc1	17*	4%	?	-21%	54	1%
COC(=O)c1c(NC(=O)CCCOc2cccc(C)c2)sc2c1C(C(=O)OC)CC2 (configuration not stated)	4	·	?	·	-6	-8%
COc1ccc2c(c1)CC/C2=N\OC(=O)c1cccc(C)c1	52*	-7%	-9%	-11%	139*	-1%
Nc1cc(N2CCNCC2)c([N+](=O)[O-])cc1Cl	-1	4%	-3%	-5%	-7	-11%
CCn1c(=O)c([N+](=O)[O-])c(NCCN(C)C)c2ccccc21	1	-12%	-13%	1%	-4	11%
O=c1[nH]c(=O)c2[nH]c(=O)[nH]c2[nH]1	·	·	1%	·	·	·
COc1ccc2cc(CN(CC3CCCO3)C(=O)Nc3ccccc3)c(=O)[nH]c2c1 (configuration not stated)	7	0%	2%	10%	6	-8%
CC1CCC/C(=C\Nc2ccc3c(c2)OCO3)C1=O (configuration not stated)	33*	?	-14%	1%	51*	?
Cc1cc(C)c(-c2csc(NC(=O)C3=COCCO3)n2)c(C)c1	·	·	11%	·	·	11%
O=C(c1ccc(C#CC2(O)CCCCC2)cc1)N1CCN(Cc2ccccc2)CC1	-2	19%	-9%	4%	-26	-3%
O=[N+]([O-])c1ccccc1CSc1nnc2ccccn12	40*	0%	4%	0%	53*	2%
Cc1cc(C)nc(SCc2csc(N)n2)n1	28*	-15%	-24%	-1%	64	?
CCc1ccccc1NC(=O)Cn1nnc(C(=O)Nc2ccc(OC)c(OC)c2)c1N	·	·	17%	·	·	0%
CCOCCCN(Cc1ccco1)S(=O)(=O)c1cc2c(cc1Cl)NC(=O)CO2	·	·	1%[15.4 µM]	·	·	18µM*
